# Experimental data published in the supplement of paper PMC8728848.
# About 410 targets per protein were measured; listed, in parts, are those with the strongest signals and a random draw of the rest.
# B1: OS9 (Arabidopsis thaliana) (protein)
# chain: MRGSHHHHHHGMASMTGGQQMGRDLYDDDDKSRLQIFPAHLVGTFSRNNREPKYKIEFLPEDSPFHPGDNLESMVMLDKHGNRFLCYLPKEEKATSGWTSSQQNISTVMMETQQLVKLKTPDELLQPLSEKCLFRQEGWWSYEFCHQKYVRQLHVEDENKIVQEFFLGTFDPEATAAFNQTVSDASTDASQRYHSHVYTNGTTCDLTGSPREVEVRFVCAETRAMVTSITELSTCKYALTVQCPTLCKHPLFQLEKPVSHTIHCNAIPVEEDATRNKEEQAVDESPKMIADS
# What was measured:
# Assay in all cases: glycan array binding signal (z-score within array); higher = stronger binding
# Details in all cases: glycan notation: IUPAC condensed, linker removed
# Fuc(a1-2)Gal(b1-3)GlcNAc = molecular target: Fuc(a1-2)Gal(b1-3)GlcNAc
# Outline: (§1)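 From the Consortium for Functional Glycomics database, 3228 arrays were curated, keeping only those whose protein sequence was available. Binding is given as a within-array Z-score averaged across arrays sharing a protein sequence and across linkers. Negative Z-scores can be read as non-binding.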
# [1] = molecular target: Fuc(a1-2)Gal(b1-3)GlcNAc(b1-3)[Gal(b1-4)GlcNAc(b1-6)]Gal(b1-4)Glc
# Outline: as §1
# [2] = molecular target: Fuc(a1-2)Gal(b1-4)[Fuc(a1-3)]GlcNAc(b1-2)Man(a1-3)[Fuc(a1-2)Gal(b1-4)[Fuc(a1-3)]GlcNAc(b1-2)Man(a1-6)]Man(b1-4)GlcNAc(b1-4)[Fuc(a1-6)]GlcNAc
# Outline: as §1
# [3] = molecular target: Fuc(a1-2)Gal(b1-4)[Fuc(a1-3)]GlcNAc(b1-3)Gal(b1-4)[Fuc(a1-3)]GlcNAc(b1-3)Gal(b1-4)[Fuc(a1-3)]GlcNAc
# Outline: as §1
# [4] = molecular target: Fuc(a1-2)[Gal(a1-3)]Gal(b1-4)GlcNAc(b1-2)Man(a1-3)[Fuc(a1-2)[Gal(a1-3)]Gal(b1-4)GlcNAc(b1-2)Man(a1-6)]Man(b1-4)GlcNAc(b1-4)GlcNAc
# Outline: as §1
# [5] = molecular target: Fuc(a1-2)[Gal(a1-3)]Gal(b1-4)GlcNAc(b1-6)GalNAc
# Outline: as §1
# [6] = molecular target: Fuc(a1-2)[GalNAc(a1-3)]Gal(b1-4)GlcNAc
# Outline: as §1
# [7] = molecular target: Fuc(a1-3)[Gal(b1-4)]GlcNAc(b1-3)Gal(b1-4)[Fuc(a1-3)]GlcNAc(b1-3)Gal(b1-4)[Fuc(a1-3)]GlcNAc
# Outline: as §1
# [8] = molecular target: Fuc(a1-3)[Gal(b1-4)]GlcNAc6S
# Outline: as §1
# [9] = molecular target: Fuc(a1-3)[Gal3S(b1-4)]GlcNAc
# Outline: as §1
# [10] = molecular target: Fuc(a1-3)[Gal3S(b1-4)]GlcNAc6S
# Outline: as §1
# [11] = molecular target: Fuc(a1-3)[GalNAc(b1-4)]GlcNAc
# Outline: as §1
# Gal(a1-3)Gal(b1-4)GlcNAc = molecular target: Gal(a1-3)Gal(b1-4)GlcNAc
# Outline: as §1
# [12] = molecular target: Gal(a1-3)Gal(b1-4)GlcNAc(b1-6)GalNAc
# Outline: as §1
# Gal(a1-4)Gal(b1-4)Glc = molecular target: Gal(a1-4)Gal(b1-4)Glc
# Outline: as §1
# Gal(b1-3)GalNAc = molecular target: Gal(b1-3)GalNAc
# Outline: as §1
# Gal(b1-3)GalNAc(b1-3)Gal = molecular target: Gal(b1-3)GalNAc(b1-3)Gal
# Outline: as §1
# [13] = molecular target: Gal(b1-3)GlcNAc(a1-3)Gal(b1-4)GlcNAc
# Outline: as §1
# [14] = molecular target: Gal(b1-3)GlcNAc(b1-2)Man(a1-3)[Gal(b1-3)GlcNAc(b1-2)Man(a1-6)]Man(b1-4)GlcNAc(b1-4)[Fuc(a1-6)]GlcNAc
# Outline: as §1
# [15] = molecular target: Gal(b1-3)GlcNAc(b1-3)Gal(b1-4)GlcNAc(b1-3)Gal(b1-4)GlcNAc(b1-2)[Gal(b1-3)GlcNAc(b1-3)Gal(b1-4)GlcNAc(b1-3)Gal(b1-4)GlcNAc(b1-6)]Man(a1-6)[Gal(b1-3)GlcNAc(b1-3)Gal(b1-4)GlcNAc(b1-3)Gal(b1-4)GlcNAc(b1-2)Man(a1-3)]Man(b1-4)GlcNAc(b1-4)[Fuc(a1-6)]GlcNAc
# Outline: as §1
# [16] = molecular target: Gal(b1-3)GlcNAc(b1-6)[Gal(b1-3)]GalNAc
# Outline: as §1
# [17] = molecular target: Gal(b1-3)[Fuc(a1-4)]GlcNAc(b1-2)Man(a1-3)[Gal(b1-3)[Fuc(a1-4)]GlcNAc(b1-2)Man(a1-6)]Man(b1-4)GlcNAc(b1-4)[Fuc(a1-6)]GlcNAc
# Outline: as §1
# [18] = molecular target: Gal(b1-4)GlcNAc(b1-2)[Gal(b1-4)GlcNAc(b1-6)]Man(a1-6)[GlcNAc(b1-4)][Gal(b1-4)GlcNAc(b1-2)Man(a1-3)]Man(b1-4)GlcNAc(b1-4)GlcNAc
# Outline: as §1
# [19] = molecular target: Gal(b1-4)GlcNAc(b1-3)Gal(b1-4)GlcNAc(b1-3)Gal(b1-4)GlcNAc(b1-3)Gal(b1-4)GlcNAc(b1-3)Gal(b1-4)GlcNAc(b1-3)Gal(b1-4)GlcNAc(b1-2)Man(a1-3)[Gal(b1-4)GlcNAc(b1-3)Gal(b1-4)GlcNAc(b1-3)Gal(b1-4)GlcNAc(b1-3)Gal(b1-4)GlcNAc(b1-3)Gal(b1-4)GlcNAc(b1-3)Gal(b1-4)GlcNAc(b1-2)Man(a1-6)]Man(b1-4)GlcNAc(b1-4)GlcNAc
# Outline: as §1
# [20] = molecular target: Gal(b1-4)GlcNAc(b1-3)[Gal(b1-4)GlcNAc(b1-6)]Gal(b1-4)GlcNAc
# Outline: as §1
# Gal3S(b1-4)Glc6S = molecular target: Gal3S(b1-4)Glc6S
# Outline: as §1
# GalNAc(a1-3)Gal = molecular target: GalNAc(a1-3)Gal
# Outline: as §1
# GalNAc(b1-3)GalNAc = molecular target: GalNAc(b1-3)GalNAc
# Outline: as §1
# GalNAc(b1-4)Gal(b1-4)Glc = molecular target: GalNAc(b1-4)Gal(b1-4)Glc
# Outline: as §1
# [21] = molecular target: GalNAc(b1-4)GlcNAc(b1-2)Man
# Outline: as §1
# Glc(a1-4)Glc = molecular target: Glc(a1-4)Glc
# Outline: as §1
# Glc(a1-6)Glc(a1-6)Glc = molecular target: Glc(a1-6)Glc(a1-6)Glc
# Outline: as §1
# [22] = molecular target: GlcNAc(b1-2)[GlcNAc(b1-4)]Man(a1-3)[GlcNAc(b1-4)][GlcNAc(b1-2)[GlcNAc(b1-6)]Man(a1-6)]Man(b1-4)GlcNAc(b1-4)GlcNAc
# Outline: as §1
# [23] = molecular target: GlcNAc(b1-3)Gal(b1-4)GlcNAc(b1-3)Gal(b1-4)GlcNAc(b1-2)Man(a1-3)[GlcNAc(b1-3)Gal(b1-4)GlcNAc(b1-3)Gal(b1-4)GlcNAc(b1-2)Man(a1-6)]Man(b1-4)GlcNAc(b1-4)[Fuc(a1-6)]GlcNAc
# Outline: as §1
# [24] = molecular target: GlcNAc(b1-3)Gal(b1-4)GlcNAc(b1-6)[Gal(b1-3)]GalNAc
# Outline: as §1
# GlcNAc(b1-3)Man = molecular target: GlcNAc(b1-3)Man
# Outline: as §1
# [25] = molecular target: GlcNAc(b1-4)[GlcNAc(b1-6)]GalNAc
# Outline: as §1
# Kdn(a2-3)Gal(b1-4)Glc = molecular target: Kdn(a2-3)Gal(b1-4)Glc
# Outline: as §1
# [26] = molecular target: Man(a1-2)Man(a1-3)[Man(a1-2)Man(a1-6)]Man
# Outline: as §1
# Man(a1-3)[Man(a1-6)]Man = molecular target: Man(a1-3)[Man(a1-6)]Man
# Outline: as §1
# [27] = molecular target: Neu5Ac(a2-3)Gal(b1-3)GlcNAc(b1-3)GalNAc
# Outline: as §1
# [28] = molecular target: Neu5Ac(a2-6)Gal(b1-4)GlcNAc(b1-2)Man(a1-3)Man(b1-4)GlcNAc(b1-4)GlcNAc
# Outline: as §1
# [29] = molecular target: Neu5Ac(a2-6)Gal(b1-4)GlcNAc(b1-2)Man(a1-3)[Neu5Ac(a2-6)Gal(b1-4)GlcNAc(b1-2)Man(a1-6)]Man(b1-4)GlcNAc(b1-4)GlcNAc
# Outline: as §1
# [30] = molecular target: Neu5Ac(a2-8)Neu5Ac(a2-3)Gal(b1-3)GalNAc(b1-4)[Neu5Ac(a2-8)Neu5Ac(a2-3)]Gal(b1-4)Glc
# Outline: as §1
# [31] = molecular target: Neu5Ac(a2-8)Neu5Ac(a2-3)[Gal(b1-3)GalNAc(b1-4)]Gal(b1-4)Glc
# Outline: as §1
# Neu5Gc(a2-3)Gal(b1-4)Glc = molecular target: Neu5Gc(a2-3)Gal(b1-4)Glc
# Outline: as §1
binder,measurement,setting,value
B1,glycan array binding signal (z-score),Fuc(a1-2)Gal(b1-3)GlcNAc,-0.466
same,glycan array binding signal (z-score),[1],2.66
same,glycan array binding signal (z-score),[2],-0.608
same,glycan array binding signal (z-score),[3],4.22
same,glycan array binding signal (z-score),[4],3.36
same,glycan array binding signal (z-score),[5],0.051
same,glycan array binding signal (z-score),[6],-0.828
same,glycan array binding signal (z-score),[7],-0.881
same,glycan array binding signal (z-score),[8],3.45
same,glycan array binding signal (z-score),[9],1.51
same,glycan array binding signal (z-score),[10],-0.706
same,glycan array binding signal (z-score),[11],0.056
same,glycan array binding signal (z-score),Gal(a1-3)Gal(b1-4)GlcNAc,-0.724
same,glycan array binding signal (z-score),[12],0.243
same,glycan array binding signal (z-score),Gal(a1-4)Gal(b1-4)Glc,2.7
same,glycan array binding signal (z-score),Gal(b1-3)GalNAc,-0.097
same,glycan array binding signal (z-score),Gal(b1-3)GalNAc(b1-3)Gal,3.02
same,glycan array binding signal (z-score),[13],-1.06
same,glycan array binding signal (z-score),[14],-0.157
same,glycan array binding signal (z-score),[15],2.88
same,glycan array binding signal (z-score),[16],0.651
same,glycan array binding signal (z-score),[17],7.5
same,glycan array binding signal (z-score),[18],-0.016
same,glycan array binding signal (z-score),[19],0.798
same,glycan array binding signal (z-score),[20],1.43
same,glycan array binding signal (z-score),Gal3S(b1-4)Glc6S,0.366
same,glycan array binding signal (z-score),GalNAc(a1-3)Gal,-0.979
same,glycan array binding signal (z-score),GalNAc(b1-3)GalNAc,0.839
same,glycan array binding signal (z-score),GalNAc(b1-4)Gal(b1-4)Glc,2.57
same,glycan array binding signal (z-score),[21],3.58
same,glycan array binding signal (z-score),Glc(a1-4)Glc,1.98
same,glycan array binding signal (z-score),Glc(a1-6)Glc(a1-6)Glc,-0.542
same,glycan array binding signal (z-score),[22],0.258
same,glycan array binding signal (z-score),[23],-0.144
same,glycan array binding signal (z-score),[24],0.094
same,glycan array binding signal (z-score),GlcNAc(b1-3)Man,0.127
same,glycan array binding signal (z-score),[25],-0.3
same,glycan array binding signal (z-score),Kdn(a2-3)Gal(b1-4)Glc,0.473
same,glycan array binding signal (z-score),[26],0.462
same,glycan array binding signal (z-score),Man(a1-3)[Man(a1-6)]Man,-0.078
same,glycan array binding signal (z-score),[27],0.474
same,glycan array binding signal (z-score),[28],6.74
same,glycan array binding signal (z-score),[29],-0.5
same,glycan array binding signal (z-score),[30],-0.384
same,glycan array binding signal (z-score),[31],1.47
same,glycan array binding signal (z-score),Neu5Gc(a2-3)Gal(b1-4)Glc,-1.01
